This is an account of results in PubChem BioAssay (NCATS).

Structures are written as SMILES. Records with an inconclusive call do not appear. Entries that show only a call come without a potency. Active and inactive are the calls of the source. The call rests on the fitted dose curve; in most records, active means well fitted curve in the direction sought with a large enough effect; inconclusive means small, poorly fitted or top-dose-only effect, or another doubt; inactive means no such curve, though single readings can be large; an effect the other way counts as inactive or inconclusive.

Experiment [1] deals with Aldehyde dehydrogenase, mitochondrial (Homo sapiens) (UniProt P05091). Put plainly: qHTS for Inhibitors of the Aldehyde Dehydrogenase Family (ALDH2) Primary screen (AID 2061308). Further: nearly all actives have a fitted effect of over 55% in size. Further: potency means the concentration at half of the fitted maximal effect.
Experiment [2] has as its target Retinaldehyde dehydrogenase 3 (Homo sapiens) (UniProt P47895). Put plainly: qHTS for Inhibitors of the Aldehyde Dehydrogenase Family (ALDH1A3) Primary screen (AID 2061315).

For `CC(=O)c1ccc(N2CCN(S(=O)(=O)c3ccc4c(c3)CCCN4C(C)=O)CC2)cc1`, the Potency result in experiment [1] and in experiment [2] was “inactive” in each case.
With `Cc1ccc(OCCn2c(CCNC(=O)c3ccco3)nc3ccccc32)cc1`, the Potency result in experiment [1] and in experiment [2] was “inactive” in each case.
Regarding `CCN1CCN(C(=S)c2ccc(O)cc2)CC1`, the Potency result in experiment [1] and in experiment [2] was “inactive” throughout.
For `Cc1cc(C)n2ncc(C(=O)NCc3ccco3)c2n1`, the Potency entry in experiment [1] and in experiment [2] was “inactive” each time.
Consider `CC(C)(C)OC(=O)N1CCN(c2ccc(NCc3ncc(-c4ccc(C#N)cc4)s3)cc2)CC1`, for which, in experiment [1], the Potency is 4.47 µM (active). Also, the Potency entry in experiment [2] is “inactive”.
`Cc1ccc(-c2ccc(=O)n(CC(=O)N(C)C(C)C(C)C)n2)cc1` (stereo not drawn): the Potency result in experiment [1] and in experiment [2] was “inactive” in each case.
For the compound `COc1cccc(O)c1CNc1ccc(S(=O)(=O)Nc2nccs2)cc1`, the Potency result in experiment [1] and in experiment [2] was “inactive” in each case.
Take `Cc1ccccc1-c1nnc(NC(=O)Nc2ccc3ccccc3c2)s1`: the Potency entry in experiment [1] and in experiment [2] was “inactive” in each case.
For the compound `Cc1noc(C)c1C(=O)N1CCC2(CCCN(C(c3ccccc3)c3ccccc3)C2)CC1`, the Potency result in experiment [1] and in experiment [2] was “inactive” in each case.
As to `CC(C)(C)c1ccc(-n2cnc3cc(C(=O)N4CCCCC4)ccc32)cc1`, the Potency entry in experiment [1] and in experiment [2] was “inactive” throughout.
On to `Cc1cccc(CNc2ncnc3ccc(-c4cccc(C)c4)cc23)c1`, for which the Potency entry in experiment [1] and in experiment [2] was “inactive” throughout.
For `O=C(Nc1ccc(Cl)c([N+](=O)[O-])c1)Nc1nnc(C2CCCCC2)s1`, the Potency result in experiment [1] and in experiment [2] was “inactive” throughout.
In the case of `CC(C)(C)c1ccc(-c2ccc(=O)n(CC(=O)NCCc3ccccc3)n2)cc1`, the Potency entry in experiment [1] and in experiment [2] was “inactive” throughout.
With `Cc1cc2c(s1)c1c(C)nn(Cc3ccc(F)cc3)c(=O)c1n2C`, the Potency entry in experiment [1] and in experiment [2] was “inactive” in each case.
As to `Cc1nnc(-c2cnn(C)c2N)n1CCCc1cccnc1`, the Potency result in experiment [1] and in experiment [2] was “inactive” each time.
With `N[C@H](Cc1ccccc1)C(=O)Nc1ccc(Cl)cc1C(=O)c1ccc[nH]1`, the Potency entry in experiment [1] and in experiment [2] was “inactive” each time.
On to `O=C(OCC#CCSc1nnc(-c2ccc3ccccc3c2)o1)c1ccccc1`, for which the Potency entry in experiment [1] and in experiment [2] was “inactive” each time.
Consider `Cc1cc(C)nc(NC(=S)N2CCN(c3ccncc3)CC2)c1`, for which the Potency result in experiment [1] and in experiment [2] was “inactive” in each case.
On to `O=C(O)c1ccc(O)c2ncc(N3CCCN(CCCc4ccncc4)CC3)cc12`, for which the Potency entry in experiment [1] and in experiment [2] was “inactive” in each case.
Take `Cc1ccc(=O)n(CC(=O)NCCc2ccccc2)n1`: the Potency entry in experiment [1] and in experiment [2] was “inactive” each time.
With `CC(=O)Nc1cccc(S(=O)(=O)N2CCN(S(=O)(=O)c3c(F)cccc3F)CC2)c1`, the Potency result in experiment [1] and in experiment [2] was “inactive” each time.
Turning to `CN1CCN(c2ccc(Nc3nc(-c4ccncc4)nc4ccccc34)cc2F)CC1`, the Potency result in experiment [1] and in experiment [2] was “inactive” throughout.
As for `N#Cc1ccccc1CCc1nc2ncc(Br)cc2[nH]1`, the Potency entry in experiment [1] and in experiment [2] was “inactive” throughout.
Regarding `O=C(Nc1ccc(F)c(C(F)(F)F)c1)Nc1nc(-c2ccncc2)cs1`, the Potency entry in experiment [1] and in experiment [2] was “inactive” each time.
For `N#Cc1nc(Nc2cc(F)cc(F)c2)c2ncn(CCCN3CCCC3)c2n1`, the Potency entry in experiment [1] and in experiment [2] was “inactive” each time.
In the case of `COC(=O)Nc1sc2c(c1-c1nc3ccccc3s1)CCNC2`, the Potency entry in experiment [1] and in experiment [2] was “inactive” each time.
`O=C(O)CC(=O)OC[C@H]1O[C@@H](Oc2ccc3c(c2)OC[C@H]2c4cc5c(cc4O[C@@H]32)OCO5)[C@H](O)[C@@H](O)[C@@H]1O`: the Potency entry in experiment [1] and in experiment [2] was “inactive” each time.
On to `O=C(Nc1ccc(-c2ccccc2)cc1)[C@H](Cc1ccc(O[S+](=O)([O-])c2cccc3cnccc23)cc1)N[S+](=O)([O-])c1cccc2cnccc12`, for which the Potency result in experiment [1] and in experiment [2] was “inactive” in each case.
For the compound `O=C(Nc1nnc(-c2ccncc2)s1)NC12CC3CC(CC(C3)C1)C2`, the Potency entry in experiment [1] and in experiment [2] was “inactive” each time.
With `O=C(CNC(=O)C1CCCCCC1)OC(C(=O)Nc1cc(C(F)(F)F)ccc1Cl)c1ccccc1` (stereo not drawn), the Potency result in experiment [1] and in experiment [2] was “inactive” each time.
As for `O=C(O)c1ccc2c(c1)C(=O)N([C@H](Cc1ccc(C(F)(F)F)cc1)C(=O)O)C2=O`, the Potency entry in experiment [1] and in experiment [2] was “inactive” in each case.
As to `Cc1ccc(S(=O)(=O)Nc2cnccc2C(=O)Nc2nc(-c3ccc(-c4ccccc4)cc3)cs2)cc1`, the Potency result in experiment [1] and in experiment [2] was “inactive” throughout.
On to `Cc1ccc(-c2cc(C(=O)NCc3ccc(S(C)(=O)=O)cc3)c3ccccc3n2)cc1C`, for which the Potency result in experiment [1] and in experiment [2] was “inactive” throughout.
On to `COc1cc(O)c(C(CC(=O)N2CCC(c3ccccc3)CC2)c2ccc(OC)c(OC)c2)c(OC)c1` (stereo not drawn), for which the Potency result in experiment [1] and in experiment [2] was “inactive” each time.
For `Cc1ccc(NS(=O)(=O)c2ccc3c(c2)NC(=O)CO3)cc1C`, the Potency entry in experiment [1] and in experiment [2] was “inactive” in each case.
Turning to `CCCn1c(-c2ccc(F)cc2)nc2c(NCCCCN3CCCC3)nc(C)nc21`, the Potency result in experiment [1] and in experiment [2] was “inactive” in each case.
For the compound `COc1cccc(-c2nnc3n2N=C(c2cc(OC)ccc2OC)CS3)c1`, the Potency result in experiment [1] and in experiment [2] was “inactive” in each case.
As for `O=C(Cc1ccc(Cl)c(Cl)c1)Nc1ccc([S+](=O)([O-])Nc2ccccn2)cc1`, the Potency entry in experiment [1] and in experiment [2] was “inactive” each time.
Regarding `COc1ccc(C2c3c(nc(CCCc4ccccc4)[nH]c3=O)Oc3ccc4ccccc4c32)cc1OC` (stereo not drawn), the Potency result in experiment [1] and in experiment [2] was “inactive” in each case.
